Screening results: PubChem BioAssay, several laboratories
Hits are enriched below; roughly 1.2% of the tested compounds scored in any of these assays.
BJeLR viability: kills HRASV12-expressing BJeLR cells | BJeLR (HRASV12) viability, CellTiter-Glo ATP luminescence, 48 h | actives 0.17% (n = 300,000) | inhibition, % (no concentration beside the values) | AID 1554; in the data active = inhibition above about 50%
ugtP null kill: kills S. aureus RN4220 lacking UgtP; growth inhibition, % (no concentration beside the values); actives 0.54% (n = 330,000); S. aureus RN4220 ugtP deletion, OD600 growth, 16 h; in the data active = growth inhibition above about 68%
PriA SSB inh: inhibitors of Klebsiella pneumoniae PriA binding to SSB C-terminal tail | AlphaScreen SSBct-PriA binding, biotinylated peptide | inhibition, % at 33 µM | actives 0.6% (n = 430,000) | AID 1272365; in the data active = inhibition mostly above about 37%, no sharp cut-off; inactive = mostly below about 20%
MazF activator: activators of E. coli MazEF toxin-antitoxin RNase. P0AE70. FAM/BHQ RNA-DNA oligo cleavage fluorescence, 5 h. activation, % at 20 µM. actives 0.32% (n = 350,000). AID 504720; in the data active = activation above about 50%
Target sequence (P0AE70 whole entry, looked up): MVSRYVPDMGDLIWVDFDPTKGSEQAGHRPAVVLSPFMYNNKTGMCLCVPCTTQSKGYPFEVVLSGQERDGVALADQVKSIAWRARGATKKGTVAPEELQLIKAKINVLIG
Sa RN4220 lethal: kills Staphylococcus aureus RN4220. S. aureus RN4220 growth, OD600, 16 h. inhibition, % (test concentration not listed). actives 0.33% (n = 330,000). AID 1259311; in the data active = inhibition above about 85%
Hits are given with their value; n = inactive; x = no result given; + = active, no number.

SMILES	BJeLR viability	ugtP null kill	PriA SSB inh	MazF activator	Sa RN4220 lethal
C/C=C/C=C/C(=O)Nc1cccc(C2=NOC3(C2)C[C@H](C(N)=O)N(C(=O)CC(c2ccccc2)c2ccccc2)C3)c1 (stereo partly specified)	n	x	x	x	x
COc1ccc(O)c(C2=Nc3ccccc3N=C(c3ccccc3)C2)c1	n	n	n	n	n
O=C(CCN1C(=O)/C(=C/c2ccccc2)SC1=S)NNC(=O)c1ccncc1	n	n	n	135.0	n
O=C(c1cc(-c2ccccc2)nn1-c1ccccc1)N1CCN(S(=O)(=O)c2cccc(F)c2)CC1	n	n	n	n	n
O=P(O)(O)Oc1ccccc1P(=O)(c1ccccc1)c1ccccc1	n	n	n	n	n
O=[N+]([O-])c1ccc(/C=C/c2ccc3cccc(O)c3n2)cc1	n	n	n	92.4	n
O=C(NNC1=C(C(=O)C(F)(F)F)CCC1)c1cccc(Cl)c1	n	99	n	n	100
O=C(Cc1ccc(Cl)cc1Cl)OCC(=O)N1CCCCC1	n	n	n	n	n
Cc1noc(C)c1C(=O)Nc1ccc(C#N)cc1	n	n	n	n	n
CCn1cc([N+](=O)[O-])c(C(=O)Nc2ccc3c(c2)OCCO3)n1	n	n	n	n	n
CCCCn1c(O)c(C(CC)=Nc2ccc(OCC)cc2)c(=O)[nH]c1=O	n	n	n	55	n
COCCN1CCCc2ccc(NC(=O)c3cc(C)cc(C)c3)cc21	x	x	62	x	x
CCOc1ccc(-c2csc(NC(=O)c3ccccc3S(C)(=O)=O)n2)cc1	x	x	n	x	x
O=C(NCCCc1ccccc1)Nc1c[nH]c2ccccc12	x	x	n	x	x
Cc1noc(-c2cccnc2N2CC[C@H](NC(=O)c3ccoc3)C2)n1	x	x	n	x	x
COc1ccccc1C1NC=C([N+](=O)[O-])C=C1[N+](=O)[O-] (stereo unspecified)	n	n	45	n	n
CCS(=O)(=O)N1CCC(C(=O)NCCc2ccccc2)CC1	n	n	n	n	n
C(#Cc1ccccc1)C[N+]1(CC#Cc2ccccc2)CCCCC1	n	n	n	56.9	n
COc1ccc(-c2nnc(NC(=O)c3ccc(S(=O)(=O)N4CCc5ccccc5C4)cc3)o2)cc1	76	99	n	n	n
COc1ccc(N2CCN(Cc3cc4c(cc3Br)OCCO4)CC2)cc1	n	n	n	n	n
Cc1ccc(-c2csc3ncnc(N4CCN(S(=O)(=O)c5cccs5)CC4)c23)cc1	x	97.8	n	n	97.2
CCn1cc(C(=O)O)c(=O)c2cc(F)c(N3CCN(S(=O)(=O)c4ccc5c(c4)OCCO5)CC3)cc21	n	100	n	n	100
Nc1nc(-c2ccccn2)cs1	x	x	94.0	x	x
Oc1ccccc1-c1nc(NCc2ccccc2)c2ccccc2n1	n	n	n	63	n
O=C(CN1C(=O)CCC1=O)Nc1nnc(-c2cccnc2)o1	x	x	n	x	x
SMILES	BJeLR viability	ugtP null kill	PriA SSB inh	MazF activator	Sa RN4220 lethal
COc1cccc(C(=O)COC(=O)c2ccc(NC(C)=O)cc2)c1	n	n	n	n	n
O=[N+]([O-])c1ccccc1Nc1nc(-c2cccnc2)cs1	n	n	52	n	n
COc1ccc(NC(=O)CSc2n[nH]c(-c3ccccn3)n2)cc1	n	n	67	n	n
Cc1c(NC(=S)NN=C/C=C/c2ccc([N+](=O)[O-])cc2)c(=O)n(-c2ccccc2)n1C	x	88	n	x	n
CC1CN(S(=O)(=O)c2cccc(-c3csc(-c4ccccc4)n3)c2)CC(C)O1 (stereo unspecified)	n	n	n	70	n
CCN1/C(=C2/SC(=S)N(NC(C)=O)C2=O)Sc2ccc(OC)cc21	n	n	n	n	n
CC(Oc1ccc(Cl)cc1Cl)c1nc(-c2ccc(NC(=O)c3ccncc3)cc2)no1 (stereo unspecified)	n	n	n	n	n
O=C(CSc1ccc(NC(=O)C2CC2)nn1)Nc1ccc(F)cc1F	x	x	n	x	x
CCc1cc(=O)[nH]c(-n2[nH]c(-c3ccccc3)cc2=O)n1	n	x	n	n	x
COc1ccc(CN(C)C(=O)c2ccc(NS(=O)(=O)c3ccccc3)cc2)c(OC)c1	n	n	n	n	n
CC1CN(c2oc(COc3ccc(Cl)cc3Cl)nc2C#N)CC(C)O1 (stereo unspecified)	n	n	43	n	n
CCc1ccccc1NC(=O)c1ccc(S(=O)(=O)NCC2CCCO2)cc1 (stereo unspecified)	n	n	n	n	n
COc1ccc(-c2cc3nc(C)cc(-c4ccc(OC)cc4)n3n2)cc1	n	n	n	n	n
CCCC(=O)OCC(=O)Nc1ccc(Cl)cc1[N+](=O)[O-]	x	x	78	x	x
O=C(NCCc1ccccc1)C(c1cccs1)N(C(=O)CCl)c1ccc(Cl)cc1 (stereo unspecified)	117	n	n	n	n
CCn1cc(C(=O)O)c(=O)c2cc(F)c(N3CCN(C)CC3)cc21	n	100	n	n	99
CCOC(=O)N1CCN(C(=O)C(=O)Nc2ccc3nc4n(c(=O)c3c2)CCCCC4)CC1	n	n	104	n	n
Cc1cc(SCC(=O)c2cccs2)nc2c(C)cccc12	n	n	n	n	n
COC(=O)Cn1c(=NC(=O)CSC(C)=O)sc2ccccc21	n	n	n	n	n
NC(N)=NN=Cc1ccc(OCc2ccc(Cl)cc2)cc1	x	100	n	x	100
O=C(N/N=C/c1ccco1)c1cc(-c2ccncc2)nc2ccccc12	n	x	x	n	x
O=C(NCc1nnc(SCC(=O)N2CCOCC2)o1)c1ccccc1	x	x	56	n	x
CC(=O)c1ccc(NS(=O)(=O)c2cc3c(cc2C)N(C)CCO3)cc1	n	n	n	n	n
Cc1cccc(N=Nc2c(O)[nH]c3ccc(Br)cc23)c1	n	n	n	n	n
Cc1sc2ncnc(NN=Cc3ccccc3O)c2c1C	x	x	n	x	x
SMILES	BJeLR viability	ugtP null kill	PriA SSB inh	MazF activator	Sa RN4220 lethal
Nc1ccccc1Nc1c(F)c(F)nc(F)c1Cl	n	n	38.5	n	n
COc1cc(/C=C/c2ccc3c(Br)cc(Br)c(O)c3n2)ccc1O	n	99.7	n	n	98.5
CC(C)Sc1cc(N2CCOCC2)nc(-c2ccccc2)n1	n	98	n	n	n
O=C(CSc1ncnc2c1oc1ccccc12)Nc1ccc2c(c1)OCO2	x	x	n	x	x
COCCCNC(=O)CSc1nc2cc(S(=O)(=O)N3CCCCC3)ccc2o1	n	n	46.1	n	n
NS(=O)(=O)c1ccc(NN=C2CCCCC2C2CCCCC2)c([N+](=O)[O-])c1 (stereo unspecified)	x	n	39.8	x	n
O=C(O)c1cccc2c1NC(C(=O)O)C1CC(Sc3ccccc3[N+](=O)[O-])C(Cl)C21 (stereo unspecified)	x	n	n	n	n
N#CCCN1CCCc2cc(N=Nc3ccc(C(F)(F)F)cc3)ccc21	n	n	45	n	n
CNC(=O)c1nnsc1S(=O)c1ccc(Cl)cc1 (stereo unspecified)	n	100	n	n	99
COc1ccc(C(=O)Nc2ccc(C3(C#N)CCCC3)cc2)cc1	n	n	n	n	n
CC1(C)CC(=O)C(N=Nc2cc3c(cc2[N+](=O)[O-])OCCO3)=C(O)C1	n	n	n	93.2	n
CCCCCCCCNC(=O)/C(C#N)=C/c1ccccc1[N+](=O)[O-]	n	91.1	n	121.7	n
O=c1c2ccccc2c(-c2n[nH]c(=S)o2)nn1Cc1ccccc1	n	n	n	n	n
